Only some compounds are listed: those with a hit (about 3.3% of all), similar ones and a draw of the others.
PRMT1 inh: blocks human protein arginine methyltransferase 1 | Q99873 | recombinant PRMT1, activity-based probe fluorescence polarization | inhibition, % at 2.79 µM | 1.3% of 370,000 active | AID 652257;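 active = inhibition above about 21% made by adding two undisclosed values, limit read from the data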
PfM18AAP inh: PfM18AAP enzyme inhibition | recombinant PfM18AAP, H-Glu-NHMec fluorogenic cleavage | inhibition, % at 7.35 µM | 1.2% of 290,000 active;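 active = inhibition above the campaign mean inhibition over all tested compounds plus 3 SD, cut at about 28% in these data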;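 also: 0% = plate median of test compound wells and 100% = 2 mM ZnCl2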
UHRF1 binding: human UHRF1 methylated DNA binding inhibitors; Q96T88; UHRF1 binding to methylated oligo, TR-FRET; inhibition, % at 4.4 µM; 0.75% of 370,000 active; in the data active = inhibition above about 21%;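 also: UHRF1 SRA domain binding a hemimethylated CpG hairpin DNA probe; 0% = median of test compound wells and 100% = reference inhibitor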
Target sequence (Q96T88 whole entry, looked up, the tested form may be a part): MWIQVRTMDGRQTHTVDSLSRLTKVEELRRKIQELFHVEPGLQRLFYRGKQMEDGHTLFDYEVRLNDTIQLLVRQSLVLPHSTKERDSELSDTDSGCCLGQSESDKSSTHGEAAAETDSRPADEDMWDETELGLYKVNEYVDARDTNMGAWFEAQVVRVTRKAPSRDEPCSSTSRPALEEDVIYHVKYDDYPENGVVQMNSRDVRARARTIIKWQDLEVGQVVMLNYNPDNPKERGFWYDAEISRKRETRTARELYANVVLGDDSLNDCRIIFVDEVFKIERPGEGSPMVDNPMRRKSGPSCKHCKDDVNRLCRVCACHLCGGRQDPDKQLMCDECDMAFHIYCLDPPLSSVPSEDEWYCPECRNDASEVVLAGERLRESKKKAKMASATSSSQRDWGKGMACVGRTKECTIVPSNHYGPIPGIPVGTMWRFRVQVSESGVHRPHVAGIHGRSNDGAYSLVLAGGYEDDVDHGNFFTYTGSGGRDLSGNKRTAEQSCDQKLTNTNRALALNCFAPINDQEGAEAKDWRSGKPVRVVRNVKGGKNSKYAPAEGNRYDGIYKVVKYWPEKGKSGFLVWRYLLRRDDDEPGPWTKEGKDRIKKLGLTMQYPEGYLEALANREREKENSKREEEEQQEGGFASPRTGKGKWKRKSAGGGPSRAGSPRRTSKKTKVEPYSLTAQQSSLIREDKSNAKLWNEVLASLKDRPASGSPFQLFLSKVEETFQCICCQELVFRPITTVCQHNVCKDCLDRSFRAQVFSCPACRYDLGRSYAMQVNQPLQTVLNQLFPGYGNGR
PfG6PD inh: PfG6PD (Plasmodium falciparum) enzyme inhibition | AID 504690 | 0.78% of 350,000 active | PfGluPho enzyme, NADPH resazurin-diaphorase fluorescence | inhibition, % at 20 µM;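 active = inhibition reaching at least a set limit at 20 µM in the primary screen, cut at about 59% in these data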;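 also: 0% = DMSO wells with substrate and 100% = DMSO wells lacking glucose-6-phosphate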
MBD2 inh: MBD2-methylated oligo binding inhibition; Q9UBB5; TR-FRET, MBD2 binding to methylated oligonucleotide; inhibition, % at 4.4 µM; 0.31% of 370,000 active; AID 686964; in the data active = inhibition above about 13%
PfGluPho conf: confirmation of Plasmodium falciparum G6PD inhibitors; shares compounds with PfG6PD inh; recombinant PfGluPho, NADPH-diaphorase-resazurin fluorescence; 34% of 2,400 active; inhibition, % at 20 µM;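 active = inhibition of at least 50% at 20 µM in any single replicate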;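 also: 0% = DMSO with substrate and 100% = DMSO lacking glucose-6-phosphate substrate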
Diaphorase 10uM: inhibits diaphorase or oxidizes, flagging false PfG6PD hits; shares compounds with PfG6PD inh; inhibition, % at 20 µM; diaphorase-coupled resazurin reduction, fluorescence, NADPH 10 uM; AID 504862; 39% of 820 active;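 active = average inhibition reaching 50% or more with the compound at 20 µM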;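 also: resorufin red fluorescence formed as diaphorase reduces resazurin using NADPH; 0% = DMSO with enzyme and 100% = DMSO without enzyme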
Diaphorase 30uM: inhibits diaphorase or oxidizes, flagging false PfG6PD hits; shares compounds with PfG6PD inh; Diaphorase/resazurin coupled assay, resorufin fluorescence, 30 uM NADPH; inhibition, % at 20 µM; 29% of 820 active;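 active = inhibition averaging 50% or more, tested at 20 µM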;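 also: 0% = DMSO with enzyme and 100% = DMSO wells lacking diaphorase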
* = called active by the depositor.

How did CC(=O)Nc1ccc(S(=O)(=O)NNc2cccc(C)c2)cc1 do in these assays?
PRMT1 inh: 23*; PfM18AAP inh: 14; UHRF1 binding: 0; PfG6PD inh: 76*; MBD2 inh: 2; PfGluPho conf: 45*; Diaphorase 10uM: -10; Diaphorase 30uM: 4

How did Cc1cccc(-c2nc(=S)c3c(n2Cc2ccco2)CCCC3)c1 do in these assays?
PRMT1 inh: 8; PfM18AAP inh: -5; UHRF1 binding: 1; PfG6PD inh: 40; MBD2 inh: 10

Results for COC(=O)[C@]12C[C@H](CC(=O)NCCC(C)C)C(=O)N(Cc3ccco3)C1=C[C@H](COCc1ccccc1)O[C@@H]2C ?
PRMT1 inh: 4; UHRF1 binding: 0; MBD2 inh: 1

How did Cc1ccc(-c2ccc(/C=N/NC(N)=S)o2)cc1 do in these assays?
PRMT1 inh: 5; PfM18AAP inh: -3; UHRF1 binding: -7; PfG6PD inh: 62*; MBD2 inh: -1; PfGluPho conf: 16

Results for O=C(O)c1ccc(O)cc1O ?
PRMT1 inh: 2; UHRF1 binding: 3; PfG6PD inh: 8; MBD2 inh: 0

How did O=[N+]([O-])c1ccc(Nc2ccccc2O)c([N+](=O)[O-])c1 do in these assays?
PRMT1 inh: -7; UHRF1 binding: -11; PfG6PD inh: 66*; MBD2 inh: -9; PfGluPho conf: 27

How did O=C(COC(=O)CSc1ccc([N+](=O)[O-])cc1)NCc1ccco1 do in these assays?
PRMT1 inh: 6; UHRF1 binding: 0; PfG6PD inh: 52; MBD2 inh: -3

Results for CCCCN(CCCC)CCCNC(=O)Cn1cc(C)c(=O)[nH]c1=O ?
PRMT1 inh: -2; UHRF1 binding: -1; MBD2 inh: 1

What do the screens show for `Cc1cccc(NC(=O)c2sc3nc(-c4ccccc4)cn3c2C)n1`?
PRMT1 inh: 7; PfM18AAP inh: 4; UHRF1 binding: 1; PfG6PD inh: 61*; MBD2 inh: -1; PfGluPho conf: 11

Results for CCc1ccc(CNc2ccc(O)cc2)cc1 ?
PfM18AAP inh: 26; PfG6PD inh: 85*; PfGluPho conf: 43

Results for CC(=O)Oc1cccc(N2C(=O)C3C(C2=O)C2C=CC3C23CC3)c1 (stereo not drawn) ?
PRMT1 inh: 2; PfM18AAP inh: 1; UHRF1 binding: 1; PfG6PD inh: 6; MBD2 inh: 2

What do the screens show for `O=C(OC12CCCN(C1)/C(=C/c1cccnc1)C2)c1ccco1` (stereo not drawn)?
PRMT1 inh: 0; UHRF1 binding: 1; MBD2 inh: -2

What do the screens show for `O=C(Nc1nnc(CSCc2ccc(F)cc2)s1)c1cccc([N+](=O)[O-])c1`?
PRMT1 inh: 3; PfM18AAP inh: 1; UHRF1 binding: 7; PfG6PD inh: 73*; MBD2 inh: 1; PfGluPho conf: 44

Results for CC1CCN(c2ccc(C(=O)Nc3ccc4c(c3)OCO4)cc2[N+](=O)[O-])CC1 ?
PRMT1 inh: -1; PfM18AAP inh: 3; UHRF1 binding: 0; PfG6PD inh: 62*; MBD2 inh: -2; PfGluPho conf: -13

How did Cc1cc(C(=O)Nc2ccc(N3CCCC3)c(Cl)c2)ccc1[N+](=O)[O-] do in these assays?
PRMT1 inh: -2; PfM18AAP inh: -6; UHRF1 binding: -2; PfG6PD inh: 67*; MBD2 inh: -2; PfGluPho conf: 2

Results for COc1cc(CNc2ccc3[nH]c(=O)[nH]c3c2)ccc1OCc1ccccc1 ?
PRMT1 inh: 8; PfM18AAP inh: -33; UHRF1 binding: 3; PfG6PD inh: 65*; MBD2 inh: -7; PfGluPho conf: 50*; Diaphorase 10uM: 0; Diaphorase 30uM: 1

How did COc1cc(CNn2c(C)n[nH]c2=S)cc(Br)c1OCc1ccc(F)cc1 do in these assays?
PRMT1 inh: 14; PfM18AAP inh: 8; UHRF1 binding: 0; PfG6PD inh: 70*; MBD2 inh: -4; PfGluPho conf: 33
